Source: PubChem BioAssay (Tox21)
Where “and” joins values, the source holds several entries; their conditions need not be identical. Equal values may be shown once. Records with an inconclusive call do not appear. A call without a number means that no potency is given here. More than one record can exist for a structure, and the calls need not agree. Calls of active or inactive are those of the source. The call rests on the fitted dose curve; in most records, active means well fitted curve in the direction sought with a large enough effect in the repeat runs; inconclusive means weak or mixed curves; inactive means no such curve, though single readings can be large; an effect the other way counts as inactive or inconclusive.

What was measured:
[1] = target: Cytochrome P450 2D6 (Homo sapiens) (UniProt P10635); experiment: Cytochrome P450 Family 2 Subfamily D Member 6 (CYP2D6) small molecule antagonists: luciferase reporter qHTS assay (AID 1671196); further: nearly all actives have a fitted effect of over 50% in size; further: potency means the concentration at half of the fitted maximal effect; on activity change, negative = inhibition: series mostly up to about 120 µM
Summary of the method: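 Cell-free P450-Glo system: CYP2D6 with proluciferin substrate was pre-incubated with compound for 10 min, then reacted with NADPH regeneration for 1 h at room temperature. Luciferin product was detected after 20 min, and data were reported as relative luminescence units.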

[2] = target: Cytochrome P450 2C19 (Homo sapiens) (UniProt P33261); experiment: Cytochrome P450 Family 2 Subfamily C Member 19 (CYP2C19) small molecule antagonists: luciferase reporter qHTS assay (AID 1671197); further: nearly all actives have a fitted effect of over 65% in size; further: potency means the concentration at half of the fitted maximal effect; on activity change, negative = inhibition: series mostly up to about 120 µM
Summary of the method: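 First, compounds are pinned into enzyme-substrate mix and held 10 min at room temperature. Second, NADPH regeneration solution is added and plates incubate 1 h at 37C. Third, detection reagent is added and luminescence read after 20 min.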

[3] = target: Cytochrome P450 2C9 (Homo sapiens) (UniProt P11712); experiment: Cytochrome P450 Family 2 Subfamily C Member 9 (CYP2C9) small molecule antagonists: luciferase reporter qHTS assay (AID 1671198); further: nearly all actives have a fitted effect of over 50% in size; further: potency means the concentration at half of the fitted maximal effect; on activity change, negative = inhibition: series mostly up to about 120 µM
Summary of the method: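 CYP2C9 activity was measured with a P450-Glo proluciferin substrate. Enzyme–substrate mix was held with compound for 10 min at room temperature, then NADPH regeneration solution was added for 1 h at 37C. Luciferin product was read as luminescence.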

[4] = target: Cytochrome P450 1A2 (Homo sapiens) (UniProt P05177); experiment: Cytochrome P450 Family 1 Subfamily A Member 2 (CYP1A2) small molecule antagonists: luciferase reporter qHTS assay (AID 1671199); further: nearly all actives have a fitted effect of over 50% in size; further: potency means the concentration at half of the fitted maximal effect; on activity change, negative = inhibition: series mostly up to about 120 µM
Summary of the method: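 P450-Glo CYP1A2 enzyme–proluciferin substrate mix with compound 10 min at room temperature, then NADPH regeneration 1 h at room temperature. Luciferin detection reagent added, luminescence read after 20 min; furafylline positive control.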

[5] = target: Voltage-gated inwardly rectifying potassium channel KCNH2 (Homo sapiens) (UniProt Q12809); experiment: Human Ether-a-go-go-Related Gene (hERG) channel small molecule antagonists: fluorescence cell-based qHTS assay (AID 1671200);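 further: hERG-expressing U2OS cells given a thallium stimulus after FluxOR II dye loading; series mostly up to about 77 µM; nearly all actives have a fitted effect of over 50% in size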
Summary of the method: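 Cell line hERG-U2OS; dye FluxOR II, 1 h RT dark; Tl+ stimulus; ex 480/em 540 nm, read each second for 2 min.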

[6] = target: Cytochrome P450 3A4 (Homo sapiens) (UniProt P08684); experiment: Cytochrome P450 Family 3 Subfamily A Member 4 (CYP3A4) small molecule antagonists: luciferase reporter qHTS assay (AID 1671201); further: nearly all actives have a fitted effect of over 50% in size; further: potency means the concentration at half of the fitted maximal effect; on activity change, negative = inhibition: series mostly up to about 120 µM
Summary of the method: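 Room-temperature assay throughout: 10 min compound–enzyme/substrate preincubation, 1 h reaction after NADPH regeneration solution, 20 min detection. Luciferin formed from proluciferin substrate is quantified by luminescence.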

Chain of Cytochrome P450 2C19 (Homo sapiens) (P33261 whole entry, looked up): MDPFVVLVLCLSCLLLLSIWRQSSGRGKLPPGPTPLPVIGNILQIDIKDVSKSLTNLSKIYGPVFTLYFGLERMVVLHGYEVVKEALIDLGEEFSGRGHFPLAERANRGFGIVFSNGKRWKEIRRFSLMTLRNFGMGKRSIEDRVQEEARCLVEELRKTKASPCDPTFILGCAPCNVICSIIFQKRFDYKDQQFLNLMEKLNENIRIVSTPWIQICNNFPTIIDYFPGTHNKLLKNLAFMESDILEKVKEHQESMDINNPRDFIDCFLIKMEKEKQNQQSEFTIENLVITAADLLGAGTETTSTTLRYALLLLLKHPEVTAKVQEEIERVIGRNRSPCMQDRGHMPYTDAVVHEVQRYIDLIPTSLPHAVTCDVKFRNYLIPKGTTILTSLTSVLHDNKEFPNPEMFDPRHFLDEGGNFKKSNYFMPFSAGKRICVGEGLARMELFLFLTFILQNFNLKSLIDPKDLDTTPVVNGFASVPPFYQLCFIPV
Chain of Cytochrome P450 3A4 (Homo sapiens) (P08684 whole entry, looked up): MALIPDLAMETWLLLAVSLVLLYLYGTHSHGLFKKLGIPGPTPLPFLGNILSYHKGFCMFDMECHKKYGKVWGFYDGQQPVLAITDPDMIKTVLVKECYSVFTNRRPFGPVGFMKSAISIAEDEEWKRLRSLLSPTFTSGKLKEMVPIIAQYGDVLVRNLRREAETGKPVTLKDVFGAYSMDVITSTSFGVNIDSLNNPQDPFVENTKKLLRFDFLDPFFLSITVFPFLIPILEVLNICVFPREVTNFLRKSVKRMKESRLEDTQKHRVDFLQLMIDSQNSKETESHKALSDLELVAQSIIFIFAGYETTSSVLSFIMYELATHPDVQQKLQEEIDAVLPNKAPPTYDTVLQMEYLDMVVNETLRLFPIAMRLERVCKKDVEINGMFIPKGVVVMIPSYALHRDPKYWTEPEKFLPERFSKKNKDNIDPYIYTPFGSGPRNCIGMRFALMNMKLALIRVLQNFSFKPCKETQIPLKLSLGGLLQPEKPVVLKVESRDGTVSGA
Chain of Cytochrome P450 2C9 (Homo sapiens) (P11712 whole entry, looked up): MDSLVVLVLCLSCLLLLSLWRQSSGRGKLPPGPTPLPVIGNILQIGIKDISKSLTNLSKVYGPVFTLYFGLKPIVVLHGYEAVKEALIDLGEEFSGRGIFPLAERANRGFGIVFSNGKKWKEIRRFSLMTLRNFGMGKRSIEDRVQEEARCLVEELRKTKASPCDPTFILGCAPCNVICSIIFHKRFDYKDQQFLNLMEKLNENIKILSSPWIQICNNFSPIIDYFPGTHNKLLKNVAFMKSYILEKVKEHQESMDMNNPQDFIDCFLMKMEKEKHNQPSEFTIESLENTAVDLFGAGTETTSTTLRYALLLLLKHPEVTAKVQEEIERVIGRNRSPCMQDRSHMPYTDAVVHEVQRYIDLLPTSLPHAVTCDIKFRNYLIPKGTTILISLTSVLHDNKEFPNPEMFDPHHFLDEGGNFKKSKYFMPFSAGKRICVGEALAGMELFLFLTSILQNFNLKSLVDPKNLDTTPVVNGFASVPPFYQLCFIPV
Chain of Voltage-gated inwardly rectifying potassium channel KCNH2 (Homo sapiens) (Q12809 whole entry, looked up): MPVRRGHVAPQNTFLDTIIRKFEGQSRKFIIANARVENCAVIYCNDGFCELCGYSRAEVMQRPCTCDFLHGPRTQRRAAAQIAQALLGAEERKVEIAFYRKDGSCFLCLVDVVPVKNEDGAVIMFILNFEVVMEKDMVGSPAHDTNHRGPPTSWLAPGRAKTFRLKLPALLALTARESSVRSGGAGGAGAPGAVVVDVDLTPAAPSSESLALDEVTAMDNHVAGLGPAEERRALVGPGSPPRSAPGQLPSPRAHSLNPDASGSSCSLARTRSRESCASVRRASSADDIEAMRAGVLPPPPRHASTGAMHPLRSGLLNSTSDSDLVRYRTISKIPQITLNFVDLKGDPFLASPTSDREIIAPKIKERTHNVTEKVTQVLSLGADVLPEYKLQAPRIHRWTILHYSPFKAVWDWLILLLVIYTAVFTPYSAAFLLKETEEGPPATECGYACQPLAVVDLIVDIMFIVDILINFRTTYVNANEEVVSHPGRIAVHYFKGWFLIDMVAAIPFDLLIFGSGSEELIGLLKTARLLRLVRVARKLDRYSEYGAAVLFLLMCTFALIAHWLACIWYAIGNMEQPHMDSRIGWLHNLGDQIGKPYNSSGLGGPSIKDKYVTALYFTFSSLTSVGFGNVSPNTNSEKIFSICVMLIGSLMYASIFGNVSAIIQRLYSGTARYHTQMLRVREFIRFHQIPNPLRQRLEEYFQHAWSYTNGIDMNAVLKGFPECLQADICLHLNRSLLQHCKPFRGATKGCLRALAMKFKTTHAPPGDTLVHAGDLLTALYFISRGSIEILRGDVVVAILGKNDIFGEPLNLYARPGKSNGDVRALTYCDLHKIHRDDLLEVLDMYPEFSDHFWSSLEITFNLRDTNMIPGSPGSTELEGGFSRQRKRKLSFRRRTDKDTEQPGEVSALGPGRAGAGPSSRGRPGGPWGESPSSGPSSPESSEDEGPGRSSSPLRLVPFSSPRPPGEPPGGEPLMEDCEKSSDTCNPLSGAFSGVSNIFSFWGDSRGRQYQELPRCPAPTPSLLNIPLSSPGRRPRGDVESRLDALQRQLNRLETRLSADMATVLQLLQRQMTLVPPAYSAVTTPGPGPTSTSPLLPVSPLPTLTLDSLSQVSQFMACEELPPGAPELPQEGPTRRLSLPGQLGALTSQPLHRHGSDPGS
Chain of Cytochrome P450 2D6 (Homo sapiens) (P10635 whole entry, looked up): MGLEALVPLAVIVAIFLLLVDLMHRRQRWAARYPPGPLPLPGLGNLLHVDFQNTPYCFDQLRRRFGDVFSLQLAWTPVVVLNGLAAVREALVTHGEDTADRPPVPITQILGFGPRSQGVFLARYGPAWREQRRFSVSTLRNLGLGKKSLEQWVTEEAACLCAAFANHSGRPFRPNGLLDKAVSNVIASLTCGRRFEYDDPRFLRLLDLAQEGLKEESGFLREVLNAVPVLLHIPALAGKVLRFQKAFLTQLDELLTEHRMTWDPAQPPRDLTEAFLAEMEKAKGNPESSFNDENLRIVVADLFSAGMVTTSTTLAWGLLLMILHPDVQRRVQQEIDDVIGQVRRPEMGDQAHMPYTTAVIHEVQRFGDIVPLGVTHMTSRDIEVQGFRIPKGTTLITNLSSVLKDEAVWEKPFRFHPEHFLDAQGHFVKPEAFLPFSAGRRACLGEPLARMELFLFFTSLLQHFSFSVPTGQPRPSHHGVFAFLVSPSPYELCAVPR
Chain of Cytochrome P450 1A2 (Homo sapiens) (P05177 whole entry, looked up): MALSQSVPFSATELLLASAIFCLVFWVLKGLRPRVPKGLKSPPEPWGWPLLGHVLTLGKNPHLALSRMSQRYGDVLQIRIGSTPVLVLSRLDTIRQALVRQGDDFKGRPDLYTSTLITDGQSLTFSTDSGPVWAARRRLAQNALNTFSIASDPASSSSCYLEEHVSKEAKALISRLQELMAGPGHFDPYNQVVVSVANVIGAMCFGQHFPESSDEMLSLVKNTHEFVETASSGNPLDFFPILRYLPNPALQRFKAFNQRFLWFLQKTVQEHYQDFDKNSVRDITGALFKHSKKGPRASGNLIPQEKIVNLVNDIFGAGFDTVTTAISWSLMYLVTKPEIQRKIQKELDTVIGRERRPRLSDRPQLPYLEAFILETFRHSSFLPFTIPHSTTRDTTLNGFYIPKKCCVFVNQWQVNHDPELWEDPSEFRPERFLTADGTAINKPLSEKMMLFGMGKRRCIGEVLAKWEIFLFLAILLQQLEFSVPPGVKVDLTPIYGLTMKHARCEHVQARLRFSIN

Structure (SMILES)	Potency [1]	Potency [2]	Potency [3]	Potency [4]	Potency [5]	Potency [6]	activity change, negative = inhibition [1]	activity change, negative = inhibition [2]	activity change, negative = inhibition [3]	activity change, negative = inhibition [4]
O=c1c(-c2ccc(O)cc2)coc2cc(O)ccc12	inactive	49.8 µM (active)	280 nM (active) and 159 nM (active)	31.4 µM (active) and 39.9 µM (active)	–	–	–	–	–	–
CCCCC(CC)COC(=O)CCCCCCCC(=O)OCC(CC)CCCC (stereo not given)	71 µM (active) and inactive	7.96 µM (active) and inactive	31.7 µM (active) and inactive	35.6 µM (active) and inactive	inactive	5.64 µM (active) and inactive	–	–	–	–
CC(C)(C)C1CCC(O)CC1 (stereo not given)	inactive	32.2 µM (active) and inactive	inactive	72 µM (active) and inactive	inactive	inactive	–	–	–	–
NCCNCCNCCNCCN	63 µM (active)	63 µM (active)	–	–	–	inactive	-26.4% [at 10.5 µM] (inactive)	36.2% [at 10.5 µM] (inactive)	8.07% [at 10.5 µM] (inactive)	8.65% [at 10.5 µM] (inactive)
CS(=O)(=O)c1ccc([C@@H](O)[C@@H](CO)NC(=O)C(Cl)Cl)cc1	64.1 µM (active) and inactive	28.6 µM (active) and 17.4 µM (active)	inactive	inactive	inactive	inactive	–	–	–	–
Oc1ccc2ccccc2c1N=Nc1ccccc1	35.6 µM (active) and inactive	31.7 µM (active)	11.2 µM (active) and 14.2 µM (active)	356 nM (active) and 2.52 µM (active)	inactive	6.33 µM (active) and 20 µM (active)	–	–	–	–
Cc1ccc(C(=O)O)o1	inactive	inactive	inactive	inactive	inactive	inactive	–	–	–	–
S=c1nc[nH]c2nc[nH]c12	inactive	69.2 µM (active) and 30.9 µM (active)	34.7 µM (active)	inactive	inactive	inactive	–	–	–	–
CCCCCCCCCCCCOCC1CO1 (stereo not given)	inactive	60.4 µM (active)	inactive	63.4 µM (active)	inactive	inactive	–	–	–	–
CCOC(=O)[C@H](CCc1ccccc1)N[C@@H](C)C(=O)N1Cc2ccccc2C[C@H]1C(=O)O	inactive	35.8 µM (active) and inactive	8.02 µM (active) and 12.3 µM (active)	inactive	–	–	–	–	–	–
CC1CC(OC(=O)c2ccccc2O)CC(C)(C)C1 (stereo not given)	inactive	inactive	inactive and 44.8 µM (active)	inactive and 27.5 µM (active)	inactive	inactive	–	–	–	–
Cc1cc(O)cc(C)c1Cl	inactive	inactive	inactive	25.2 µM (active) and 15.5 µM (active)	inactive	inactive	–	–	–	–
Clc1ccc(Cl)c(Cl)c1Cl	inactive	49.7 µM (active)	inactive	inactive and 39.9 µM (active)	inactive	inactive	–	–	–	–
CCC(=O)O	inactive	inactive	inactive	inactive	inactive	inactive	–	–	–	–
CCCCCCCCC	inactive	inactive	inactive	inactive	inactive	inactive	–	–	–	–
CC1(C)O[C@@H]2C[C@H]3[C@@H]4C[C@H](F)C5=CC(=O)CC[C@]5(C)[C@H]4[C@@H](O)C[C@]3(C)[C@]2(C(=O)CO)O1	inactive	inactive	inactive	inactive	inactive	–	–	–	–	–
COCC(=O)O	inactive	73 µM (active) and inactive	inactive	inactive	inactive	inactive	–	–	–	–
CN(C)c1cccc(O)c1	40.5 µM (active)	2.56 µM (active) and 3.56 µM (active)	16.1 µM (active) and 12.6 µM (active)	32.2 µM (active) and 31.7 µM (active)	–	–	–	–	–	–
c1ccc2[nH]cnc2c1	inactive	inactive	inactive	inactive	inactive	inactive	–	–	–	–
O=C(Cl)c1c(Cl)c(Cl)c(C(=O)Cl)c(Cl)c1Cl	89.4 µM (active)	inactive	inactive	inactive	inactive	inactive	–	–	–	–
O=C(c1ccc(O)cc1)c1ccc(O)cc1O	36 µM (active) and 35.6 µM (active)	32.1 µM (active) and inactive	inactive	28.6 µM (active) and 35.6 µM (active)	inactive	7.18 µM (active) and 22.4 µM (active)	–	–	–	–
